SENP8 block-1: blocks human SENP8 cleavage of Nedd8 substrate; Q96LD8; recombinant SENP8, Nedd8 substrate fluorescence; inhibition, % at 20 µM; hit rate 0.64% among 360,000; in the data active means inhibition mostly above about 40%, no sharp cut-off; inactive means mostly below about 27%
SENP8 block-2: blocks the human protease SENP8. inhibition, % at 10 µM. hit rate 1.2% among 330,000. AID 2540. purified SENP8, Z-RLRGG-aminoluciferin cleavage, luminescence; in the data active means inhibition above about 50%
SENP6 block: SENP6 protease inhibition; Q9GZR1; Recombinant SENP6 catalytic domain, aminoluciferin luminescence; inhibition, % at 10 µM; hit rate 1.8% among 330,000; AID 2599;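 active means inhibition above about 50% at the single tested dose, limit read from the data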;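 further: plate controls were DMSO wells with enzyme for no effect and DMSO wells lacking enzyme for full effect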
SENP7 inh: blocks the human protease SENP7; Q9BQF6; recombinant SENP7, Z-RLRGG-aminoluciferin luminescence, 40 min; inhibition, % at 5 µM; hit rate 1.5% among 330,000;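 active means inhibition above about 50% at the single test dose, limit read from the data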;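 further: plate controls were DMSO with enzyme for no effect and no enzyme buffer wells for full effect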
Target sequence (Q9BQF6 706-1050 limits assumed): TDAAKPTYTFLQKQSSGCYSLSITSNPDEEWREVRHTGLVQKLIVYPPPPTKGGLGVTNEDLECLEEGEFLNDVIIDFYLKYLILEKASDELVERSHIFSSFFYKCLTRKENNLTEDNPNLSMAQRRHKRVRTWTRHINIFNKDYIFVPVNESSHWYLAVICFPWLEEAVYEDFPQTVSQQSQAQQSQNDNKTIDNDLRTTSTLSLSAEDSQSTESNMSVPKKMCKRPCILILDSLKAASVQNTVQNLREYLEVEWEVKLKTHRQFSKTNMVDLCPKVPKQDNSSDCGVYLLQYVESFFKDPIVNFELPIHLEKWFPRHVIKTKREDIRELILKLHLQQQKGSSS
HSP90 inh: inhibitors of HSP90 luciferase refolding in rabbit reticulocyte lysate | luciferase refolding luminescence, 3 h | inhibition, % at 5.6 µM | hit rate 0.91% among 290,000 | AID 1789;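 active means inhibition above the screen-wide mean plus 3 SD, computed separately per campaign, cut at about 16% in these data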;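 further: 0% = DMSO wells and 100% = 60 µM geldanamycin wells; inhibitors lower the luminescence because luciferase stays unfolded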
LGR2 antag: Drosophila LGR2 receptor signaling inhibition. HEK293 LGR2, CRE-luciferase, bursicon-stimulated, 4 h. inhibition, % at 9.99 µM. hit rate 0.35% among 380,000. AID 720647;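 active means drop in luminescence signal, shown as inhibition above about 50% in the replicate tests, limit read from the data, passing the limit was not always enough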;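 further: agonist challenge used bursicon conditioned medium at about half maximal strength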
SENP8 confirm: human SENP8 inhibition, confirmed; hit rate 40% among 6,200; inhibition, % at 12.5 µM; shares compounds with SENP7 inh; Recombinant SENP8, Z-RLRGG-aminoluciferin luminescence, 60 min;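 active means mean inhibition across replicates above about 50%, limit read from the data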
SENP6 conf: human SENP6 inhibition, confirmed; shares compounds with SENP7 inh; recombinant SENP6, Z-RLRGG-aminoluciferin luminescence; inhibition, % at 12.5 µM; hit rate 58% among 6,200
SENP7 confirm: confirmation of human SENP7 protease inhibitors; shares compounds with SENP7 inh; recombinant SENP7, Z-RLRGG-aminoluciferin luminescence, 40 min; inhibition, % at 12.5 µM; hit rate 69% among 6,200; AID 488917
Casp3 SENP sel: caspase-3 inhibition (SENP selectivity assay) | shares compounds with SENP7 inh | purified caspase-3, Z-DEVD-aminoluciferin luminescence, 60 min | inhibition, % at 12.5 µM | hit rate 60% among 6,200 | AID 488918;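 active means mean inhibition above about 50%, limit read from the data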;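 further: plate controls were enzyme with DMSO for no effect and wells without caspase-3 for full effect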
Target sequence (P42574 28-227 limits assumed): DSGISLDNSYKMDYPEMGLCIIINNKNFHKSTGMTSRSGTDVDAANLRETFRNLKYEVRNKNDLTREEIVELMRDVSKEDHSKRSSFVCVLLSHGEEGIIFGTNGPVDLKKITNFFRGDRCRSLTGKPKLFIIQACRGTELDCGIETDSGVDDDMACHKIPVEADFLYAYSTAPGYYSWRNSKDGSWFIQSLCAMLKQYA
Luc interf: counter-screen for SENP inhibitors: luminescence interference | shares compounds with SENP7 inh | Pre-incubated SENP8/Z-RLRGG-aminoluciferin, luciferase luminescence interference | inhibition, % at 12.5 µM | hit rate 39% among 6,200 | AID 488919;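 active means mean inhibition above about 50% when retested at one dose, limit read from the data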;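 further: plate controls were DMSO wells with completed reaction for no effect and substrate without enzyme for full effect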
An asterisk follows results filed as active; i = inactive; x = no result given. An excerpt weighted towards active compounds, which were near 2.3% of everything screened.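 How the source made its calls, unless noted: active means mean inhibition above about 50% in the one-dose retest (limit read from the data); inactive means the rest.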

SMILES	SENP8 block-1	SENP8 block-2	SENP6 block	SENP7 inh	HSP90 inh	LGR2 antag	SENP8 confirm	SENP6 conf	SENP7 confirm	Casp3 SENP sel	Luc interf
O=C(O)c1cccc(-c2ccc(/C=N/Nc3ccc([N+](=O)[O-])cc3)o2)c1	-16.6	-5.7	6.0	8.5	-4.0	-2.4	x	x	x	x	x
CC(C)(C)[S@@](=O)N1Cc2cc(C(=O)N3CCCCC3)nc(-c3cccc(Br)c3)c2[C@H]1CCO	x	x	x	x	x	13.1	x	x	x	x	x
CCN(CC)c1ccc(C(=O)Nc2cccc(F)c2)cc1	-154.7	59.3*	83.7*	59.3*	0.9	x	70.7*	74.1*	92.6*	63.7*	67.8*
Cc1csc(NC(=O)c2oc3ccccc3c2C)n1	-73.8	16.9	42.5	45.9	x	-40.3	x	x	x	x	x
C/C(=N\OC(=O)c1ccc(F)cc1)c1nccs1	9.1	35.0	74.4*	83.8*	2.5	x	22.3	24.6	50.4*	56.3*	20.6
O=Nc1c(-c2c(O)[nH]c3cc(Br)ccc23)[nH]c2ccccc12	19.5	8.5	54.2*	52.7*	-5.7	95.0*	17.0	35.5	78.6*	21.5	4.0
Cc1ccccc1NC(=O)c1cc2ccccc2o1	-18.1	67.4*	84.9*	71.0*	8.3	-64.8	70.8*	70.5*	91.6*	85.1*	78.6*
C[C@H]1CN([C@@H](C)CO)S(=O)(=O)c2ccc(C#CC3CC3)cc2O[C@@H]1CN(C)Cc1ccncc1	x	x	x	x	x	-29.5	x	x	x	x	x
Cc1noc(C)c1NC(=O)N(C)C[C@@H]1Oc2c(NC(=O)c3ccncc3)cccc2C(=O)N([C@@H](C)CO)C[C@H]1C	x	x	x	x	x	-0.1	x	x	x	x	x
O=C1C(c2ccc(F)cc2)N(Cc2ccc3c(c2)OCO3)C(=O)CN1C1CCCCCC1 (stereo not drawn)	6.2	3.9	3.8	5.5	4.1	x	x	x	x	x	x
CC(C)NC(=O)N(C)C[C@@H]1Oc2ncc(-c3cncnc3)cc2C(=O)N([C@@H](C)CO)C[C@@H]1C	x	x	x	x	x	-16.4	x	x	x	x	x
Cc1ccc(S(=O)(=O)Nc2ccc3c(c2)C(=O)N([C@@H](C)CO)C[C@H](C)[C@@H](CN(C)C(=O)Nc2ccc(F)cc2)O3)cc1	x	x	x	x	x	-22.8	x	x	x	x	x
N#C[C@H]1[C@@H](c2ccc(C#Cc3cccc(F)c3)cc2)[C@@H](CO)N1C(=O)C1CCC1	x	x	x	x	x	2.8	x	x	x	x	x
Oc1cccc2ccc(/C=C/c3ccccc3Cl)nc12	-35.7	88.3*	98.9*	83.5*	-1.6	-44.8	83.0*	90.1*	67.0*	85.5*	32.6
O=C(Nc1ccc2ccccc2c1)C(=O)C1C(=O)Nc2ccccc21 (stereo not drawn)	x	84.0*	92.2*	77.5*	-0.8	-34.7	73.1*	73.8*	88.7*	76.7*	8.0
Cc1ccc(C(=O)NNc2cc(N3CCCC3)nc(N3CCCC3)n2)cc1	x	95.3*	82.2*	42.0	1.4	x	51.9*	87.0*	50.4*	-0.6	-2.1
COc1ccc(/C=C/C(=O)Nc2ccccc2C(=O)O)cc1	-3.7	93.2*	94.5*	95.9*	45.9*	58.9*	97.0*	97.0*	100.5*	96.2*	96.2*
O=C(/C=C/Nc1ccc(S(=O)(=O)Nc2ncccn2)cc1)c1cccs1	-453.3	-3.4	4.9	5.2	1.6	1.4	x	x	x	x	x
Cc1ccc(S(=O)(=O)CCC(=O)Nc2nc(-c3ccncc3)cs2)cc1	1.3	5.2	51.9*	-6.7	0.2	0.3	9.5	5.5	-7.2	-1.4	0.3
O=C(/C=C/Nc1ccc(F)c(F)c1)c1cccs1	-212.4	85.5*	90.0*	82.9*	0.8	-27.8	67.7*	88.8*	98.6*	83.1*	38.3
C1=CC2=NC34CCCCC3CC3=C(CCCC3)N4C2=CC1=NC1CCCCC1 (stereo not drawn)	25.4	13.4	51.2*	2.5	x	x	-25.0	-17.3	-10.8	-11.1	-7.2
O=C(NNc1nc2ccc(F)cc2s1)c1cccc(F)c1	0.3	22.0	49.3	8.2	0.1	-58.7	x	x	x	x	x
O=C(c1ccc(Br)cc1)c1cc2ccc(O)cc2oc1=O	-111.5	91.8*	90.4*	50.9*	-3.0	-3.0	91.6*	94.9*	101.1*	96.1*	94.9*
COC(=O)c1ccccc1NC(=O)Nc1cccnc1	-33.3	58.8*	76.5*	0.8	-4.4	21.2	4.8	72.5*	95.0*	92.2*	69.5*
CCCC(=O)Nc1ccc2oc(-c3cncc(Br)c3)nc2c1	-416.9	23.4	49.5	49.7	-5.7	-62.8	x	x	x	x	x
SMILES	SENP8 block-1	SENP8 block-2	SENP6 block	SENP7 inh	HSP90 inh	LGR2 antag	SENP8 confirm	SENP6 conf	SENP7 confirm	Casp3 SENP sel	Luc interf
O=C(Nc1ccc(Br)cc1)c1cc2ccccn2n1	37.3	70.5*	-7.9	64.0*	-7.0	16.8	34.8	35.8	87.5*	64.9*	43.6
C[C@H]1CN([C@@H](C)CO)C(=O)Cc2cc(NC(=O)Cc3ccccc3)ccc2O[C@H]1CN(C)CC1CC1	x	x	x	x	x	-1.9	x	x	x	x	x
CSc1nc2ccc(NC(=O)c3ccc(F)c(F)c3)cc2s1	-20.3	45.4	55.9*	73.8*	-1.0	-31.8	20.1	44.2	28.4	23.3	8.3
COc1ccc(C(=O)COC(=O)c2n[nH]c3ccccc23)c(OC)c1	-4.4	24.6	51.4*	20.6	x	-115.4	43.3	36.6	69.1*	31.9	34.7
CCCOC(=O)c1ccc(NC(=O)/C=C/c2cccs2)cc1	-36.0	34.7	74.6*	24.1	-5.7	-42.0	20.9	20.8	56.9*	11.3	16.0
Cc1cccc(N/C=C/C(=O)c2cccs2)c1C	-22.5	95.2*	94.8*	93.8*	4.1	69.8*	11.2	98.8*	102.1*	94.6*	95.0*
CC(C)C(=O)Nc1ccc2c(c1)C(=O)N(C)[C@@H]1CC[C@H](CC(=O)N[C@@H](C)c3ccccc3)O[C@@H]1CO2	x	x	x	x	x	18.6	x	x	x	x	x
COc1cccc(NC(=O)Nc2ccccc2SC)c1	12.4	51.3*	33.1	47.4	0.4	-28.9	78.3*	71.7*	91.0*	70.9*	71.8*
CCCN1[C@@H]2c3ccc(C4=CCCC4)c(=O)n3C[C@@H]2[C@@H](CO)[C@@H]1C(=O)NC1Cc2ccccc2C1	x	x	x	x	x	-3.6	x	x	x	x	x
CC(=O)c1cccc(NC(=O)N(c2ccccc2)c2ccccc2)c1	9.8	-1.6	11.5	-4.5	-0.3	2.9	x	x	x	x	x
COC(=O)CSc1nnc(-c2sc3ccccc3c2Cl)o1	-305.9	28.4	70.2*	56.5*	6.0	x	-5.0	-2.6	4.6	8.6	2.4
Cc1ccc(-n2c(SCC(=O)OC(C)C)nnc2-c2ccccn2)cc1	34.6	2.3	-1.6	2.2	5.4	x	x	x	x	x	x

Compound activity as filed in PubChem.
